Test results published in PubChem BioAssay (NCATS).
Where “and” joins values, the source holds several entries; their conditions need not be identical. Identical values can stand only once. Inconclusive results are not listed. A structure can be active in one record and inactive in another. Calls of active or inactive are those of the source. Unless noted, calls follow the shape of the dose curve; as a rule, active = well fitted curve in the direction sought with a large enough effect; inconclusive = small, poorly fitted or top-dose-only effect, or another doubt; inactive = no such curve, though single readings can be large; an effect the other way counts as inactive or inconclusive.

Tests used:
[1] = target: Guanine nucleotide-binding protein G(i) subunit alpha-1 (Homo sapiens) (UniProt P63096); experiment: qHTS Assay for Inhibitors of RGS12 GoLoco Motif Activity (Green Fluorophore) (AID 879); conditions: Galphai1/FITC-RGS12 GoLoco peptide, fluorescence polarization; series mostly up to 57.1 µM; also: potency is read from the fitted curve at half-maximal effect
Chain of Guanine nucleotide-binding protein G(i) subunit alpha-1 (Homo sapiens) (P63096 whole entry, looked up): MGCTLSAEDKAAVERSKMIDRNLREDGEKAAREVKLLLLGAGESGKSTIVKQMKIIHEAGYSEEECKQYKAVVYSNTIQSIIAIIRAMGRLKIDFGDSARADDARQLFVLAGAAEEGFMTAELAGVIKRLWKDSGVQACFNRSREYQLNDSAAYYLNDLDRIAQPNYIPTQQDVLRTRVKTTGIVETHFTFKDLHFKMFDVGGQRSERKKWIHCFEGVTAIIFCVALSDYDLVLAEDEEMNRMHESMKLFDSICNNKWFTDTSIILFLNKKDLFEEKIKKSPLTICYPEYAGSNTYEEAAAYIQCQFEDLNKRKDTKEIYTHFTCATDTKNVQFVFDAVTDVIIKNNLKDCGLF
Procedure, shortened: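 Fluorescence polarization assay: 50 nM Gαi1 with 10 nM FITC-labeled RGS12 GoLoco peptide in 10 mM Tris pH 7.5, 150 mM NaCl, 0.1 mM GDP, 0.05% NP40, 10 min at room temperature with compound.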

[2] = target: Pyruvate kinase (Leishmania mexicana) (UniProt Q27686); experiment: qHTS Validation Assay for Inhibitors of Leishmania Mexicana Pyruvate Kinase (AID 945); also: potency is read from the fitted curve at half-maximal effect; conditions: purified L. mexicana pyruvate kinase, enzyme activity, E451W mutant enzyme; series mostly up to 57.5 µM
Chain of Pyruvate kinase (Leishmania mexicana) (Q27686 2-499 E452W): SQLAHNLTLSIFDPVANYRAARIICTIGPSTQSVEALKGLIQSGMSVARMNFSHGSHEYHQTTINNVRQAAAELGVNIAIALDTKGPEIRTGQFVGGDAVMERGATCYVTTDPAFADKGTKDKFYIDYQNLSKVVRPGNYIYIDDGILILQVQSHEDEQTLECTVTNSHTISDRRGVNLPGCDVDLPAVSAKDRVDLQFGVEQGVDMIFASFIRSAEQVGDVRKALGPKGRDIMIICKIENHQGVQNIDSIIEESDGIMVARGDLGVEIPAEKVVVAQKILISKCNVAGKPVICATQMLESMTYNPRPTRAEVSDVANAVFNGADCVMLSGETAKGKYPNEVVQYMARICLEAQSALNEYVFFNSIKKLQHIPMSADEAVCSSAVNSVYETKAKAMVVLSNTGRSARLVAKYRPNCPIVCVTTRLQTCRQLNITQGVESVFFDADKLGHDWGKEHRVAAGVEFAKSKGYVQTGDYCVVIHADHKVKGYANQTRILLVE
Procedure, shortened: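 The enzyme is a highly purified E451W mutant of LmPYK used at 0.2 nM. It converts 0.5 mM PEP and 0.1 mM ADP over 1 h at room temperature; product ATP is quantified by luciferase luminescence relative to DMSO controls.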

[3] = target: Pyruvate kinase PKM (Homo sapiens) (UniProt P14618); experiment: qHTS Assay for Activators of Human Muscle Pyruvate Kinase (AID 954; active = well fitted curve in the direction sought with a large enough effect, not every such curve was filed as active;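 also: 0% = uninhibited enzyme and -100% = no enzyme or full thiadiazolimine inhibition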); conditions: purified human muscle pyruvate kinase, luciferase-coupled luminescence, 1 h; series mostly up to 57.5 µM
Chain of Pyruvate kinase PKM (Homo sapiens) (P14618 whole entry, looked up): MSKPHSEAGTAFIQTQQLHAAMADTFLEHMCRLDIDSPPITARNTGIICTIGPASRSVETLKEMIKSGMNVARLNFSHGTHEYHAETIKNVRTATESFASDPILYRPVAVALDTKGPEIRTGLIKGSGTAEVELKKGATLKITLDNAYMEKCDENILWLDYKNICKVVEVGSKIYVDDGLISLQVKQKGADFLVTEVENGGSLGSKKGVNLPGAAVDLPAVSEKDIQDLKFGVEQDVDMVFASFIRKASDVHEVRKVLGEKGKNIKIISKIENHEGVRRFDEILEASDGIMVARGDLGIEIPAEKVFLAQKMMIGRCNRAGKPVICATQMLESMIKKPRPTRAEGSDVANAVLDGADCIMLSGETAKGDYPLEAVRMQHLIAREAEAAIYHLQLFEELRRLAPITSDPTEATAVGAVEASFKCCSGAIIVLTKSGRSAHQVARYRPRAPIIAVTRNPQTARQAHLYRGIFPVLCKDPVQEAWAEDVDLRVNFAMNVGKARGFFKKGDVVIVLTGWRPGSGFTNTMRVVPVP
Procedure, shortened: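 Purified human PKM2 (0.1 nM) with 0.5 mM PEP (Km) and 0.1 mM ADP in 50 mM imidazole pH 7.2, KCl, MgCl2, 1 h at room temperature; ATP formed read by coupled luciferase luminescence. Normalized to no-enzyme/110 uM thiadiazolimine inhibition; 0.3 nM enzyme column for activation.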

[4] = target: Alpha-galactosidase A (Homo sapiens) (UniProt P06280); experiment: Counterscreen for Glucocerebrosidase Inhibitors: qHTS Assay for Human alpha-Galactosidase at pH 4.5 (AID 992); conditions: purified enzyme, fluorogenic substrate; series mostly up to 76.9 µM; also: 0% is about no effect
Procedure, shortened: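 Human enzyme (2 nM) with 80 uM 4-methylumbelliferyl alpha-D-galactopyranoside in 50 mM citric acid, 0.005% Tween-20, pH 4.5, 20 min at room temperature. Compounds 0.7 nM–77 uM; fluorescence Ex 365/Em 440 after pH 10 stop; AC50 from Hill fits.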

[5] = target: alpha-glucosidase (Oryza sativa, rice) (UniProt Q653V4); experiment: Counterscreen for Glucocerebrosidase Inhibitors: qHTS Assay for Rice alpha-Glucosidase at pH 5.0 (AID 997); conditions: rice alpha-glucosidase enzyme activity; series mostly up to 76.9 µM;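 also: 0% = full activity with enzyme and -100% = basal without enzyme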
Procedure, shortened: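 Rice alpha-glucosidase (4 nM final) with 400 uM 4-methylumbelliferyl-alpha-D-glucopyranoside in citrate buffer pH 5.0, 20 min at room temperature, stopped at pH 10; fluorescence 365/440 nm, compounds 0.7 nM–77 uM, AC50 from Hill fits.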

[6] = Cellular Toxicity (caspase-3) Jurkat (AID 655); conditions: Jurkat caspase-3 activation, luminescence; caspase-3 activation: at 92.2 µM (top of the series), DMSO = 0%, tamoxifen = 100%;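 also: cells exposed to compound for 16 h at 37 °C before reading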; also: potency is read from the fitted curve at half-maximal effect
Procedure, shortened: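 Jurkat cells (5000/well) in complete medium were treated with compounds for 16 hr at 37 °C, then Caspase-Glo 3/7 luminescence was read after 20 min at room temperature. Data normalized to DMSO (basal) and 100 uM tamoxifen (100%); AC50 from Hill fit.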

[7] = target: Glucocorticoid receptor (Homo sapiens) (UniProt P04150); experiment: qHTS assay for small molecule agonists of glucocorticoid receptor signaling (AID 588532; active = well fitted curve in the direction sought with a large enough effect in the signal ratio, with a control signal flat; the % refers to the signal ratio; also: potency is read from the fitted curve at half-maximal effect;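 as to activation: 100% = dexamethasone at 0.1 µM and 0% = DMSO only wells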); conditions: HeLa MMTV-bla, beta-lactamase ratio, agonist, 18 h; activation: stronger effect = higher value, percent of dexamethasone control, DMSO zero
Chain of Glucocorticoid receptor (Homo sapiens) (P04150 whole entry, looked up): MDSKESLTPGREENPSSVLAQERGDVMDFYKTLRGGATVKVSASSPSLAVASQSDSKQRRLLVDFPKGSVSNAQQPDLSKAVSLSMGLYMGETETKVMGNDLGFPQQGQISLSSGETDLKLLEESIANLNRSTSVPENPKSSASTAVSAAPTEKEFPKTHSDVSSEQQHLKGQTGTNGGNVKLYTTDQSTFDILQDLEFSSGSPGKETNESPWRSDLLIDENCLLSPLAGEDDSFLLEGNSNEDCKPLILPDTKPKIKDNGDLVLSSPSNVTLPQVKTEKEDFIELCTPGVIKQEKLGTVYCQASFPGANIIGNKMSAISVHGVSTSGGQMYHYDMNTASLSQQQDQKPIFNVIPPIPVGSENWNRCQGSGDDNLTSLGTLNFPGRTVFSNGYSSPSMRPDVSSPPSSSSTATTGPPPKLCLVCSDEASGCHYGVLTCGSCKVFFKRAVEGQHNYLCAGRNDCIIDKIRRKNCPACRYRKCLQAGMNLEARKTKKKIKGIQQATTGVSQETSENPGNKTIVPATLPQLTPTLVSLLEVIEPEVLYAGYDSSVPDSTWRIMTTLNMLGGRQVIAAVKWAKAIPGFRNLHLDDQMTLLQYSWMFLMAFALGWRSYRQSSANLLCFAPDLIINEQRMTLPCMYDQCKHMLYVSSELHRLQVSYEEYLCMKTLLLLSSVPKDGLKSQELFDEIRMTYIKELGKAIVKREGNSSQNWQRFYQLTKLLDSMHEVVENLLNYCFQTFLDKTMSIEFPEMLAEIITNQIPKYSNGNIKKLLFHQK
Procedure, shortened: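 MMTV-bla HeLa, beta-lactamase reporter; medium with 1% charcoal/dextran-stripped FBS; cpds up to 92 uM, 18 h, 37 C; CCF4 readout 460/530 nm; Hill fit → EC50, efficacy vs 0.1 uM dexamethasone = 100%.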

[8] = target: Vitamin D3 receptor (Homo sapiens) (UniProt P11473); experiment: qHTS assay for small molecule agonists of vitamin D receptor signaling (AID 588543; calls by dose curve;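 also: 0% = DMSO basal and 100% = reference agonist control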); conditions: HEK293T VDR-UAS-bla, beta-lactamase ratio, 16 h; series mostly up to 76.8 µM
Chain of Vitamin D3 receptor (Homo sapiens) (P11473 whole entry, looked up): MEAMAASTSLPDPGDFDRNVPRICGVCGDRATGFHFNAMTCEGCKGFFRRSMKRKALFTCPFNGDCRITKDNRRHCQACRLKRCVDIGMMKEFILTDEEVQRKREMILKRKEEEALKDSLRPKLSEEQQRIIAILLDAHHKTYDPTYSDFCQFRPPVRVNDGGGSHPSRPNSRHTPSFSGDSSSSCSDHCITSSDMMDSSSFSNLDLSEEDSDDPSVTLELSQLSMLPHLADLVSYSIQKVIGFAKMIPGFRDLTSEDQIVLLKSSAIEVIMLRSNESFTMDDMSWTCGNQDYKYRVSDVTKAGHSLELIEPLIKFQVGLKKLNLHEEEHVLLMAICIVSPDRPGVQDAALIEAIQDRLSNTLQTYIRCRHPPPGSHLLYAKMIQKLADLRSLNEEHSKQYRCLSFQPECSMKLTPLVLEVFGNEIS
Procedure, shortened: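 GeneBLAzer VDR-UAS-bla HEK293T cells in 2% charcoal-stripped FBS medium were dosed with compound titrations for 16 h at 37 °C; CCF4 β-lactamase readout (405 nm ex, 460/530 nm em). EC50 and efficacy from Hill fits, normalized to 50 nM calcitriol (100%) and DMSO (0%).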

[9] = qHTS assay for small molecule antagonists of retinoid X receptor alpha signaling (AID 588546; active = well fitted inhibition curve with a large enough effect in the signal ratio, with a control signal flat, not every such curve was filed as active; the % refers to the signal ratio;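 also: cells stimulated with 9-cis-retinoic acid as agonist; % is scaled to controls: 0 for no effect and ±100 for the full control effect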); conditions: HEK293T RXRa-UAS-bla, beta-lactamase ratio, antagonist mode; measured here: W530 green channel, cytotoxicity proxy
Procedure, shortened: (§1)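 Beta-lactamase reporter inhibition, read as CCF4 fluorescence ratio (ex 405, em 460/530 nm) after 2 h at RT. HEK293T UAS-bla cells, 2500/well, were stimulated with 9-cis-RA at 500 or 100 nM final alongside test compound for 18 h at 37 C.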

[10] = target: Retinoic acid receptor RXR-alpha (Homo sapiens) (UniProt P19793); experiment: as above; conditions: HEK293T RXRa-UAS-bla, beta-lactamase ratio, antagonist mode
Chain of Retinoic acid receptor RXR-alpha (Homo sapiens) (P19793 whole entry, looked up): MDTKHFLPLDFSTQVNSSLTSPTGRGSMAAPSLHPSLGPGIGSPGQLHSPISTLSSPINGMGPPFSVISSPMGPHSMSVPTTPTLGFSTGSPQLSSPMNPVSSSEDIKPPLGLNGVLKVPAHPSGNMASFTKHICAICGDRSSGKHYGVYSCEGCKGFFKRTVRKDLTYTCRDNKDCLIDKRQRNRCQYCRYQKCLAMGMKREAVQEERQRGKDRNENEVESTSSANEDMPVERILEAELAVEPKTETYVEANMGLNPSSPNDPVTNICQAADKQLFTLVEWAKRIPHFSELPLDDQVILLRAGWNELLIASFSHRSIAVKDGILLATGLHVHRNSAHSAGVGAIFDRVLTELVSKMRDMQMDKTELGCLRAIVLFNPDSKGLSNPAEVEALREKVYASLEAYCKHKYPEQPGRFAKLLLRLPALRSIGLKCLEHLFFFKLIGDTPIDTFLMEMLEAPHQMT
Procedure, shortened: as §1

[11] = target: Cytochrome P450 3A4 (Homo sapiens) (UniProt P08684); experiment: qHTS Assay for Inhibitors and Substrates of Cytochrome P450 3A4 (AID 884); conditions: recombinant CYP3A4, Luciferin-PPXE luminescence; series mostly up to 57.1 µM; also: % is scaled to controls: 0 for no effect and ±100 for the full control effect; nearly all actives have a fitted effect of over 50% in size
Chain of Cytochrome P450 3A4 (Homo sapiens) (P08684 whole entry, looked up): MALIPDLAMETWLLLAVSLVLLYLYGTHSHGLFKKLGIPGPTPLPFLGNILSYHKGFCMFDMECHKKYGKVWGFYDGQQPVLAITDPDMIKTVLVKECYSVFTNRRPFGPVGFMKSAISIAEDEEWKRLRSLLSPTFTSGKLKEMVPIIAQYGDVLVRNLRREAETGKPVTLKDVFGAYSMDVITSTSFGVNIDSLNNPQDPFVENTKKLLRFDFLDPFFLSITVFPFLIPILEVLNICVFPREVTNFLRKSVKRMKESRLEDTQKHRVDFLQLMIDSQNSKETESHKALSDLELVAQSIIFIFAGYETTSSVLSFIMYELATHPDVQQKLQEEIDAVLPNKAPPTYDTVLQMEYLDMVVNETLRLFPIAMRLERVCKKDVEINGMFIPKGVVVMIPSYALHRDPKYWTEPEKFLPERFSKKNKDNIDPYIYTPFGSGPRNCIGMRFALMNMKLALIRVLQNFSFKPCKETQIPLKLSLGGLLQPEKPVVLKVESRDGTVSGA
Procedure, shortened: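 20 nM human CYP3A4 with 25 uM Luciferin-PPXE (at KM) in 200 mM KPO4, preincubated 10 min with compound; NADPH regeneration started a 60 min RT reaction. Luciferin detected by luminescence, normalized to 57 uM ketoconazole as full inhibition.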

[12] = Cell Viability - LYMP2-026 (AID 989); conditions: LYMP2-026 lymphoblastoid cell viability, qHTS; series mostly up to 92.2 µM; also: nearly all actives have a fitted effect of over 50% in size; also: potency is read from the fitted curve at half-maximal effect
Procedure, shortened: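 Human lymphoblastoid cells (2500/well) in complete medium were preincubated 5 hr at 37 C, then exposed to compounds for 24 hr at 37 C. Cellular ATP was read by CellTiter-Glo luminescence; AC50 from Hill-equation fits of concentration-response data.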

[13] = target: Glucocorticoid receptor (Homo sapiens) (UniProt P04150); experiment: qHTS assay for small molecule antagonists of glucocorticoid receptor signaling (AID 588533; active = well fitted inhibition curve with a large enough effect in the signal ratio, with a control signal flat, not every such curve was filed as active; the % refers to the signal ratio;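 also: cells stimulated with 2 nM dexamethasone as agonist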; also: potency is read from the fitted curve at half-maximal effect); conditions: HeLa MMTV-bla, GRE beta-lactamase ratio, antagonist mode, 18 h; series mostly up to 76.8 µM
Procedure, shortened: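 Antagonist-mode qHTS: compound titrations added to GRE-bla HeLa cells, then dexamethasone 2 nM final; 18 h, 37 C. CCF4 FRET fluorescence normalized to dexamethasone and DMSO; IC50 from Hill fit.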

[14] = target: Thyroid hormone receptor beta (Homo sapiens) (UniProt P10828); experiment: qHTS assay for small molecule antagonists of thyroid hormone receptor beta signaling (AID 588547; active = well fitted inhibition curve with a large enough effect in the signal ratio, with a control signal flat, not every such curve was filed as active; the % refers to the signal ratio;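 also: cells stimulated with 0.4 nM T3 agonist during compound exposure; % is scaled to controls: 0 for no effect and ±100 for the full control effect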); conditions: TR-UAS-bla HEK293, beta-lactamase ratio, antagonist mode, 18 h
Chain of Thyroid hormone receptor beta (Homo sapiens) (P10828 whole entry, looked up): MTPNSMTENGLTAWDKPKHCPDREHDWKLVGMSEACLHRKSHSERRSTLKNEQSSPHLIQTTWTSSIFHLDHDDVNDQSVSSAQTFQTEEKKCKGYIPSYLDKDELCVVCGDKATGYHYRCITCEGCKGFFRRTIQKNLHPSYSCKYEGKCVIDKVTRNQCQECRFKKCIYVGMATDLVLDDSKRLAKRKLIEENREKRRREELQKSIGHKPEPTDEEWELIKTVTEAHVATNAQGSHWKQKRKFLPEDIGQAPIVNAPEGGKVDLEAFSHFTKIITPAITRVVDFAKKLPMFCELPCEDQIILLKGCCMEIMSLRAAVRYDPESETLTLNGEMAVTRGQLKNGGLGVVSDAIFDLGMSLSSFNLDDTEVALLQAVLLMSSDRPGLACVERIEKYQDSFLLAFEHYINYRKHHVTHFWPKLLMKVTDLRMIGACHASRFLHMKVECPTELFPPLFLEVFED
Procedure, shortened: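 TR-UAS-bla GripTite HEK293 cells in 2% charcoal/dextran FBS medium were preincubated 4 h at 37 C, given compound (0.59 nM to 92 uM) plus 0.4 nM T3 (final) for 18 h, then CCF4 for 2 h at RT; Hill fit gave IC50.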

[15] = qHTS assay for small molecule activators of the nuclear factor-kappa B (NF-kB) signaling pathway (AID 651749; active = well fitted activation curve with a large enough effect in the signal ratio; the % refers to the signal ratio; also: potency is read from the fitted curve at half-maximal effect; as to activation: % of control where 0% means no effect); conditions: NF-kB-bla ME-180 cells, beta-lactamase FRET ratio, 16 h; activation: stronger effect = higher value
Procedure, shortened: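 ME-180 cells stably carrying a beta-lactamase reporter under an NF-kB response element were exposed to compound or DMSO vehicle for 16 hr at 37C, 5% CO2. Pathway activation was read by FRET, since reporter expression disrupts FRET.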

[16] = target: Nuclear receptor subfamily 1 group I member 2 (Rattus norvegicus) (UniProt Q9R1A7); experiment: qHTS assay for small molecule activators of the rat pregnane X receptor (rPXR) signaling pathway (AID 651751; call rule not given here; also: 0% is about no effect); conditions: rPXR reporter cells, luciferase (One-Glo), 24 h
Chain of Nuclear receptor subfamily 1 group I member 2 (Rattus norvegicus) (Q9R1A7 whole entry, looked up): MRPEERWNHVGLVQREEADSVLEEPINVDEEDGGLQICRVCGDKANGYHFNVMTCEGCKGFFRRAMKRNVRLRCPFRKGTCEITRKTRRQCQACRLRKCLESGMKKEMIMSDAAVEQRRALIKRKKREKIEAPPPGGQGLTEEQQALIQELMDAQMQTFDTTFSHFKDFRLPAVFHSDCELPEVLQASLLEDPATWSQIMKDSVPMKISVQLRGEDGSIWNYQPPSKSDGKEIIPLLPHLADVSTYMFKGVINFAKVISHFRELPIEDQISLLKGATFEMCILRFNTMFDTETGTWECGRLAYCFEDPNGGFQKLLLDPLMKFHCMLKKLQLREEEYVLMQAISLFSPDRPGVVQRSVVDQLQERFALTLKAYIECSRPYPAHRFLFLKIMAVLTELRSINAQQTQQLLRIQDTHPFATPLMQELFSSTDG

[17] = target: Bile acid receptor (Homo sapiens) (UniProt Q96RI1); experiment: qHTS assay for small molecule agonists of farnesoid X receptor signaling (AID 588527; calls by dose curve; also: potency is read from the fitted curve at half-maximal effect;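 as to activation: 0% = vehicle basal and 100% = reference agonist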); conditions: HEK293T FXR-UAS-bla, beta-lactamase ratio, 16 h; activation: stronger effect = higher value
Chain of Bile acid receptor (Homo sapiens) (Q96RI1 whole entry, looked up): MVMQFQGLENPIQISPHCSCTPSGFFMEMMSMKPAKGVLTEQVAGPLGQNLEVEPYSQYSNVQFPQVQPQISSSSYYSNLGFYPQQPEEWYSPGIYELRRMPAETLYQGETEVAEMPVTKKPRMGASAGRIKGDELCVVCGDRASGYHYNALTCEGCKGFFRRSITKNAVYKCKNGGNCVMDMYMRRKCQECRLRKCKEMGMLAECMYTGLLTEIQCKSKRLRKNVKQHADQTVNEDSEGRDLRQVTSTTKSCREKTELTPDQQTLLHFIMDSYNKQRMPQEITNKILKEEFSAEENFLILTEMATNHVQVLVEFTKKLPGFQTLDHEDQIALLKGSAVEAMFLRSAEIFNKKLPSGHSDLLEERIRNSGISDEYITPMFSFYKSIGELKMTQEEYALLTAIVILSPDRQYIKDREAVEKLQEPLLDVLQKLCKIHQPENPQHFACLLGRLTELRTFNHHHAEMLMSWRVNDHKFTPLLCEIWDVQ
Procedure, shortened: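 FXR-UAS-bla HEK293T cells (10% dialyzed FBS) preincubated 5-7 h at 37 C, then compounds at up to 92 uM for 16 h at 37 C. CCF4 beta-lactamase read-out after 2 h RT. Normalized to chenodeoxycholic acid (100 uM) and DMSO; Hill fit gave EC50 and efficacy.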

[18] = target: Vitamin D3 receptor (Homo sapiens) (UniProt P11473); experiment: qHTS assay for small molecule antagonists of vitamin D receptor signaling (AID 588541; calls by dose curve; also: potency is read from the fitted curve at half-maximal effect); conditions: HEK293T VDR-UAS-bla, beta-lactamase ratio, antagonist mode; series mostly up to 76.7 µM
Procedure, shortened: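 VDR-UAS-bla HEK293T cells (2000/well, 2% charcoal-stripped FBS) were treated with titrated compounds plus 1-alpha,25-dihydroxyvitamin D3 (50 nM or 3 nM final) for 16 h at 37 C. CCF4 beta-lactamase fluorescence was read; Hill fits gave IC50.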

[19] = target: Thyroid hormone receptor beta (Homo sapiens) (UniProt P10828); experiment: qHTS assay for small molecule agonists of thyroid hormone receptor beta signaling (AID 588545; calls by dose curve; also: potency is read from the fitted curve at half-maximal effect;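 as to activation: 0% = DMSO only and 100% = 10 nM T3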); conditions: TR-UAS-bla GripTite HEK 293, beta-lactamase ratio, agonist mode, 18 h; series mostly up to 76.7 µM
Procedure, shortened: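 TR-UAS-bla GripTite HEK 293 cells (2500/well, medium with 2% charcoal/dextran FBS) were treated in agonist mode for 18 h at 37 C, titrated. Beta-lactamase was read by CCF4 ratio after 2 h; normalized to 10 nM T3 (100%) and DMSO, Hill-fitted for EC50 and efficacy.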

[20] = qHTS assay for small molecule activators of the human pregnane X receptor (PXR) signaling pathway (AID 720659; call rule not given here; also: 0% is about no effect); conditions: DPX-2 HepG2 CYP3A4-luciferase, 24 h; series mostly up to 92.3 µM

CCCN1CCC[C@H](c2cccc(C#N)c2)C1
inactive: Potency [1] | Potency [2] | outcome [3] | outcome [4] | outcome [5]

CC(C)CC(C)Nc1ccc(Nc2ccccc2)cc1 (stereo unspecified)
inactive: caspase-3 activation [6] 17.5% | activation [7] 4.35% | outcome [8] | max response [10] -33.2%
-4.53%: max response [9]

O=C(O)C1C(C(=O)O)C2(Cl)C(Cl)=C(Cl)C1(Cl)C2(Cl)Cl (stereo unspecified)
inactive: caspase-3 activation [6] -0.527% | Potency [11] | Potency [12] | activation [7] -1.68% | Potency [13] | max response [10] -12.3% | activity change % (negative = inhibition) [14] -20.8% | activation [15] 0.511% | max response [16] 0.252%
-3.5%: max response [9]

OC(c1ccc(Cl)cc1)(c1ccc(Cl)cc1)C(Cl)(Cl)Cl
inactive: Potency [11] | Potency [12] | activation [17] 3.21% and 2.17% | activation [7] 4.22% | Potency [13] | Potency [18] | outcome [8] | Potency [19] | max response [10] 3.94% | activity change % (negative = inhibition) [14] -3.99% | activation [15] -0.969% | max response [16] -0.762% and 6.21% | outcome [20]
-2.98%: max response [9]

Clc1ccc(C(c2ccc(Cl)cc2)C(Cl)Cl)cc1
inactive: caspase-3 activation [6] 22.6% | Potency [12] | activation [17] 3.84% | activation [7] -2.1% | outcome [8] | Potency [19] | activity change % (negative = inhibition) [14] -7.83% and -28.4%

C#CCO
-7.57%: max response [9]
inactive: caspase-3 activation [6] -1.9% | Potency [11] | Potency [12] | activation [7] 0.566% | Potency [13] | outcome [8] | Potency [19] | max response [10] 24.4% | activity change % (negative = inhibition) [14] -4.81% | max response [16] 1.29% | outcome [20]

O=C1C2(Cl)C3(Cl)C4(Cl)C(Cl)(Cl)C5(Cl)C3(Cl)C1(Cl)C5(Cl)C24Cl (stereo unspecified)
39.8 µM (active) and inactive: Potency [18]
active: Potency [13] 39.8 µM
inactive: activation [17] 1.21% and 8.36% | activation [7] -3.98% and -15.4% | outcome [8] | activation [15] 4.98%

O=C(CCl)c1ccccc1
-13.4%: max response [9]
active: Potency [12] 12.6 µM
inactive: caspase-3 activation [6] -8.71% | Potency [11] | activation [7] 5.85% and 11.4% | outcome [8] | Potency [19] | max response [10] 9.61% | activity change % (negative = inhibition) [14] -10.9% | activation [15] 0.721% | max response [16] -5.24% and -3.68% | outcome [20]
39.8 µM (active) and inactive: Potency [13]

O=[N+]([O-])c1cc(C(F)(F)F)cc([N+](=O)[O-])c1Cl
active: Potency [12] 31.6 µM
0.867%: max response [9]
inactive: Potency [11] | activation [17] -1.74% | activation [7] -2.51% | Potency [13] | Potency [18] | outcome [8] | max response [10] 20% | activity change % (negative = inhibition) [14] -4.32% | activation [15] -0.593% | max response [16] -2.25% | outcome [20]

c1ccc2cc3c(cc2c1)-c1cccc2cccc-3c12
active: Potency [17] 3.16 µM | Potency [7] 15.8 µM | Potency [19] 7.94 µM | Potency [15] 7.08 µM and 4.47 µM
inactive: caspase-3 activation [6] -1.28% | Potency [11] | Potency [12] | max response [16] 5.83% and 4.65%

N#CC(Cl)Cl
active: Potency [6] 5.01 µM
6.6%: max response [9]
inactive: outcome [8] | max response [10] 0.201% | activation [15] -2.38% | max response [16] 0.641% | outcome [20]

Oc1c(Br)c(Br)c(Br)c(Br)c1Br
inactive: Potency [12] | activation [7] 3.02% | outcome [8] | outcome [20]
active: Potency [6] 31.6 µM | Potency [13] 39.8 µM

CN[C@@H](C)[C@@H](O)c1ccccc1
active: Potency [1] 7.94 µM | Potency [2] 10 µM
inactive: outcome [3] | outcome [4] | outcome [5]

Nc1ccccc1C(=O)OCCc1ccccc1
-8.78%: max response [9]
inactive: caspase-3 activation [6] -5.89% | Potency [12] | activation [7] -0.582% | Potency [13] | Potency [18] | Potency [19] | max response [10] -9.65% | activation [15] 0.217% | outcome [20]
